According to ChEMBL document CHEMBL4513216, “Probing the Open Global Health Chemical Diversity Library for Multistage-Active Starting Points for Next-Generation Antimalarials” (ACS Infect Dis, 2020):
Hit rate of the full screen: of about 69,000 compounds, about 8,600 (12%) showed an effect of 50% or more. This excerpt belongs to a sample that is enriched for strong results.

test system: Plasmodium berghei; assay: Screen against P. berghei liver stage (PbLuc), transformed with Luciferase, at 10uM; format: functional, HepG2; conditions: tested at 10 uM

Row | Compound | INHIBITION [%]
1 | COc1cccc(C(O)CN2CCN(c3cccc(C)c3)CC2)c1 (centres undefined) | 16
2 | O=c1ccncn1Cc1csc(C2CC2)n1 | 57.5
3 | Cc1ccc(OCCNc2cccc(C(=O)N3CCOCC3)c2)cc1 | -17.3
4 | Cc1ccc(CNCC(C)Oc2ccccn2)cc1 (centres undefined) | -6.11
5 | COCC(=O)N1CCC2(CCN(Cc3ccccn3)CC2)CC1 | 56.9
6 | Cc1ccccc1CC1(CO)CCCN(c2ncccc2C#N)C1 (centres undefined) | 56.8
7 | Cc1cnc(C)c(N2CCN(Cc3ccc(-c4cc[nH]n4)o3)CC2)n1 | -7.48
8 | CCc1nccn1C1CCCN(C(=O)c2cncn2-c2ccccc2)C1 (centres undefined) | 32.45
9 | O=C(CC1CCN(c2cccnn2)CC1)Nc1nncs1 | 31.3
10 | CC(=O)N1CCN(C(=O)c2cccc(OCc3cscn3)c2)CC1 | 1.82
11 | CC(=O)N1CCN(C(=O)c2ccc(Sc3ccccn3)cc2)CC1 | 14.4
12 | O=S(=O)(NCc1ccccc1)Nc1ccc(-n2ccnc2)cc1 | 44.8
13 | O=C(C1CCOCC1)N1CCO[C@H]2[C@H](Oc3cccnc3)CC[C@@H]21 | 10
14 | CN(CCC#N)C(=O)CN1CCCC1c1ccsc1 (centres undefined) | 10.5
15 | CCN(CC)C1CCN(C(=O)c2cc(-n3cccn3)ccc2Cl)CC1 | 14.6
16 | N#Cc1ccc2c(c1)CN(C(=O)c1nc[nH]n1)C2c1cnco1 (centres undefined) | 64.5
17 | Cc1cc(NCCc2nc(C)cs2)nc(-c2cccnc2)n1 | -25.1
18 | CN(C)C(=O)CN1C(=O)C[C@@H]2[C@@H]1CCN2Cc1cccc(C#N)c1 | 81.2
19 | NC1(C(=O)NCC2CCCN(Cc3cccc4nonc34)C2)CCC1 (centres undefined) | 62.8
20 | CO[C@H]1C[C@@H](O)C12CCN(Cc1nc(C(F)(F)F)no1)CC2 | 41.2
21 | CC(=O)N1CCC2(C1)CN(C(=O)C1CCOC1)C2 (centres undefined) | 9.97
22 | FC(F)(F)c1ccc(CNC[C@H]2COCc3nc4cccnc4n32)cc1 | 39.3
23 | CCCn1nc2c(cc1=O)CN(Cc1cc(C)on1)CC2 | 40.1
24 | Cc1ccc(CN(CCCN2CCOCC2)Cc2cnc(C)n2C)o1 | -11.7
25 | CC(C)c1noc(CCC(=O)N2CCSCC2)n1 | 51.8
26 | O=C(Cc1ccccc1)N1CCC2(CC(=O)N(c3cccc(F)c3)C2)C1 (centres undefined) | 5.65

Row | Compound | INHIBITION [%]
27 | CC(c1ccc(F)cc1)N1CCN(Cc2nccn2C)CC1 (centres undefined) | 11.9
28 | Cc1cc(C(=O)Nc2ccn(CCCN3CCCC3)n2)c(C)o1 | 18.2
29 | CCCS(=O)(=O)N1CCOCC2(CCN(c3ccccn3)C2)C1 (centres undefined) | 20.5
30 | Cn1cc(C[C@H]2[C@H](O)CCN2CC2CC2)cn1 | 18.8
31 | CCc1cnc(N2CC[C@H]3[C@@H]2CCC(=O)N3CC2CCOCC2)nc1 | 51.2
32 | CCOC(=O)N1[C@@H](c2ccco2)[C@@H](C(=O)O)C[C@]12CCCCNC2=O | -8.8
33 | CCOC(=O)N1CC(=O)N(CCc2ccccc2)CC(O)C1 (centres undefined) | 28.3
34 | COCC1CN(Cc2ccoc2)Cc2cn(CC3CCCC3)nc21 (centres undefined) | 34.6
35 | O=C(NCC1CC1)[C@@H]1C[C@@H]2CCN(Cc3ccoc3)C[C@@H]2O1 | -10.3
36 | CCn1cnnc1CNC(=O)N1CCN(Cc2ccco2)CC1 | -2.19
37 | CCC(C)Oc1ccccc1Cn1cc2[nH]cccc-2c1=O (centres undefined) | 41.5
38 | CC(C)N1CCC(Cc2cncc(-c3cccc(C(=O)O)c3)n2)C1 (centres undefined) | -62.3
39 | CC(C)CCCNC(=O)Nc1ccc(Cl)c(C(N)=O)c1 | -57.4
40 | COc1cccc(Nc2nc(C3CCCNC3)c3sc(C)c(C)n23)c1 (centres undefined) | 11.65
41 | CCCNC(=O)Cn1c(-n2nc(C)cc2C)nc(CCC)cc1=O | 54.2
42 | FC(F)(F)c1cc(N2CCc3ncnc(NC4CC4)c3CC2)ncn1 | -31.6
43 | Cc1ccc(O)c(C(=O)N2CCCC2CC(=O)c2cnn(C)c2)c1 (centres undefined) | 50.2
44 | CN1CC[C@H](N(Cc2ccccc2)CC2CC2)C[C@H](O)C1 | 23.7
45 | N#Cc1ccc(C(=O)N2CCC3(CC2)CC3)cc1 | 40.8
46 | CN(CCc1ccccn1)C(=O)c1cccs1 | 50.8
47 | CCOC(=O)C1CCN(C(=O)c2cc(Br)ccc2-n2cnnn2)CC1 | 17.6
48 | CC(=O)N[C@@H]1CN(Cc2nc3ccccc3[nH]2)C[C@H]1c1ccc(C)o1 | 39
49 | O=C(CC1CCc2ccccc21)NCCSc1ccccn1 (centres undefined) | -8.25
50 | Cc1ccc(OCC(=O)N2C[C@@H]3CN(C)CCO[C@@H]3C2)cc1 | 37.9
51 | CCOCCn1nc(C)cc1C(=O)N1CC[C@@](O)(COC)C(C)(C)C1 | 16.2
52 | CC(C)c1nc(CN(C)C2CCN(CCc3ccncc3)C2)no1 (centres undefined) | -16

Row | Compound | INHIBITION [%]
53 | c1cncc(CN2CCCn3nnc(COCC4CC4)c3C2)c1 | 64.7
54 | C=C(C)COc1ccccc1CN1CCC(C(=O)NCC)C1 (centres undefined) | 3.06
55 | CCCn1cc(NC(=O)c2cccc3cccnc23)ccc1=O | -1.04
56 | CN(Cc1cnc(N)nc1)CC1CCCN(CCc2ccc(Cl)cc2)C1 (centres undefined) | -7.94
57 | O=C(CCN1CCC(C(=O)c2cc(F)ccc2F)CC1)NC1CC1 | -1.58
58 | Cc1ccc2nc(C(=O)N3CCC(CCn4cccn4)CC3)cn2c1 | -14.1
59 | CC(C)CCC(=O)N1CCCC1c1nnc2n1CCCCC2 (centres undefined) | 26.9
60 | CCn1cc(CN2CCCC(COc3ccccc3F)C2)cn1 (centres undefined) | 69.3
61 | O=C(COCc1ccccc1Cl)N1CCCC(n2ccnc2)C1 (centres undefined) | 17.5
62 | Cc1nn(C)c(N(C)C)c1CNCCC(=O)NC1CCCC1 | 64.8
63 | Cc1noc(C)c1CN1C[C@@H]2CCCO[C@@H]2[C@H](Nc2ccccn2)C1 | 16.4
64 | c1ccc(CCN2CCN(c3ccc4nncn4n3)CC2)nc1 | 20.1
65 | N#CCCN(CC1CCCO1)C(=O)c1ccc2nonc2c1 (centres undefined) | 2.59
66 | CC(C)(C)n1ncc(NCc2ccccc2)c(Cl)c1=O | 61.1
67 | CCNC(=O)COc1ccc(C(=O)NC(C)CCc2ccco2)cc1 (centres undefined) | 20.6
68 | O=C(Cc1cccnc1)N1CCCC(c2cc(C(F)(F)F)[nH]n2)C1 (centres undefined) | 50.8
69 | CO[C@H]1C[C@@H](O)C12CCN(CCOc1ccc(Cl)cc1)CC2 | 44.6
70 | CC(C)(C)CCN1CCC(c2nnc(Cn3cccn3)n2C2CC2)CC1 | 32.2
71 | O=c1c2ccccc2ncn1Cc1cc(C2CC2)[nH]n1 | 18.5
72 | O=C(Nc1ccccc1)[C@H]1C[C@H]2CN(S(=O)(=O)c3ccccc3)C[C@@H]1O2 | 5.96
73 | CNC(=O)CCN1CCCCCC1c1ccc(C)o1 (centres undefined) | 72.5
74 | CCN(C)C[C@@H]1CN(S(=O)(=O)c2cccc(C#N)c2)C[C@@H]1CO | 36.2
75 | O=C(c1c[nH]c(=O)cn1)N1C[C@H]2CC[C@@H](C1)N(Cc1ccccc1)C2 | 17.2
76 | N#CC1(C(=O)N2CCOC(c3ccc(F)cc3)C2)CCCCC1 (centres undefined) | -14.2
77 | Cc1cccc(CN2CC[C@H]3OCC[C@@]3(C(=O)N3CCOCC3)C2)n1 | 12.6
78 | O=C(CN1C(=O)CCNC1=O)N1CCC(c2ccc(F)cc2)C1 (centres undefined) | 33.4

Row | Compound | INHIBITION [%]
79 | Cc1ccc(N2CCC(c3[nH]ncc3Cc3ccccc3)CC2)nn1 | 49.2
80 | CNS(=O)(=O)c1cc(C)c2[nH]c(=O)cc(C)c2c1 | 56
81 | CCS(=O)(=O)N(C)CCCNC(=O)c1cc(Cl)cc2cccnc12 | 37.9
82 | CC(C)c1nc(CN2CCOC(Cn3cncn3)C2)cs1 (centres undefined) | -33.9
83 | O=S(=O)(NCc1cccnc1OC1CCCC1)N1CCOCC1 | 16.3
84 | CCCn1cc(-c2cc(-c3c[nH]cn3)c(C#N)c(N)n2)c(C)n1 | -8.47
85 | CN(C)CCO[C@H]1CN(C(=O)c2cscn2)[C@@H]2COC[C@H]12 | -16.1
86 | CN1CCN(Cc2cn3c(n2)CN(C(=O)c2ccccn2)CC3)CC1 | 25.1
87 | Cn1ccc2c(C(=O)N3CCCC(c4nnc[nH]4)C3)cccc21 (centres undefined) | -66.9
88 | COc1ccccc1C(=O)N1CCNCC1C(N)=O (centres undefined) | 9.2
89 | Cc1nc(-c2ccccc2)nc2c1CCN(Cc1nccn1C)CC2 | 75.6
90 | Cn1cc(CC2CC(=O)N(Cc3ccc(OC(F)F)cc3)C2=O)cn1 (centres undefined) | 16.6
91 | CCN1C(=O)CCC12CCN(C(=O)c1ccco1)CC2 | 27.2
92 | Cn1nc(C(=O)N2CCCC2)c2c1CN(CC1CCOCC1)C2 | 21.6
93 | Cn1cncc1CN1CCc2nc3sccc3c(=O)n2CC1 | -9.08
94 | CC(C)CNC(=O)CNC(=O)c1nc(Cc2c(Cl)cccc2Cl)no1 | 41
95 | COCC(=O)N1C[C@@H](OCc2ccncc2)[C@@H]2OCCC[C@@H]21 | 35.8
96 | O=C(NCCN1CCCC1)C1(c2ccc(Cl)cc2)CCOCC1 | 33.85
97 | CC(C)c1nnc(NC(=O)CN2C(=O)c3ccccc3NC2C(C)C)s1 (centres undefined) | 19.4
98 | O=C(NCCc1nc(C2CC2)no1)[C@H]1CNC[C@H](C(=O)N2CCCC2)C1 | -31.3
99 | CCc1nc(C2CCCN(C(=O)CC3CCOCC3)C2)no1 (centres undefined) | -2.19
100 | CC(C(=O)NC(N)=O)N(C)CCCc1cc(-c2ccccc2)no1 (centres undefined) | -28.36
101 | Cn1cc(C[C@H]2[C@H](O)CCN2Cc2ccc(F)cc2)cn1 | 57.9
102 | CCn1cc(CN2CCC(O)(Cn3nc(C)ccc3=O)CC2)cn1 | 6.32
103 | CCN(Cc1ccncc1)C1CCN(c2ccccc2)C1=O (centres undefined) | -13.1
104 | Cn1cc(CC(=O)N2CCCC(n3cncn3)C2)cn1 (centres undefined) | 17.4
